Screens as filed in PubChem BioAssay.
Rows were chosen to be rich in hits. Some 2.9% of all compounds tested hit in one or more screens of this group.
PAFAH2 FP inh: inhibitors of human PAFAH2. Q99487. recombinant PAFAH2, FP-rhodamine activity probe, fluorescence polarization. inhibition, % at 3.39 µM. actives 0.99% (n = 340,000). AID 492956;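 active means inhibition above the mean over all tested compounds plus 3 SD, cut at about 30% in these data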;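 further: inhibitors block probe labeling of enzyme so polarization drops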
EBNA-1 inh: blocks EBNA-1 binding to DNA | EBNA-1 DNA binding, fluorescence polarization | inhibition, % at 14.8 µM | actives 0.34% (n = 300,000) | AID 1950; in the data active means inhibition above about 28%
PAFAH1B3 inh: blocks human PAF acetylhydrolase 1B catalytic subunit 3 | recombinant PAFAH1B3, FP-rhodamine probe, fluorescence polarization | inhibition, % at 3.39 µM | actives 0.28% (n = 340,000) | Q15102;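 active means inhibition above the screen-wide average of all tested compounds plus 3 SD, cut at about 25% in these data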
ZTA counter: ZTA (EBV) inhibition in EBNA-1 counter-screen. actives 0.15% (n = 320,000). inhibition, % at 11 µM. P03206. ZTA-DNA binding, fluorescence polarization; in the data active means inhibition above about 33%
Target sequence (P03206 whole entry, looked up): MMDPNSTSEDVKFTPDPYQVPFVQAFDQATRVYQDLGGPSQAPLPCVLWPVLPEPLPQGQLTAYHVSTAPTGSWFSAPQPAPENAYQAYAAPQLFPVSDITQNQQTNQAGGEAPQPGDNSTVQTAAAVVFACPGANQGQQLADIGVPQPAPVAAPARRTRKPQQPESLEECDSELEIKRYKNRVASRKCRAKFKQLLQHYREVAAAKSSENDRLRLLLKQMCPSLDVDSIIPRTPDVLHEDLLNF
rCAG RNA binder: binds r(CAG) RNA repeats | actives 1.3% (n = 370,000) | r(CAG) RNA repeat, TO-PRO-1 dye displacement fluorescence | inhibition, % at 3 µM;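 active means inhibition above the plate cutoff, the mean of all test compounds on that plate plus 3 SD, cut at about 35% in these data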;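 further: higher means more dye released from RNA so lower well fluorescence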
PAFAH1B2 FP inh: PAFAH1B2 (human) inhibition; P68402; recombinant PAFAH1B2, FP-rhodamine activity probe, fluorescence polarization; inhibition, % at 3.39 µM; actives 1.2% (n = 340,000); AID 492953;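 active means inhibition above the mean of all tested compounds plus 3 SD, cut at about 24% in these data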
Target sequence (P68402 whole entry, looked up): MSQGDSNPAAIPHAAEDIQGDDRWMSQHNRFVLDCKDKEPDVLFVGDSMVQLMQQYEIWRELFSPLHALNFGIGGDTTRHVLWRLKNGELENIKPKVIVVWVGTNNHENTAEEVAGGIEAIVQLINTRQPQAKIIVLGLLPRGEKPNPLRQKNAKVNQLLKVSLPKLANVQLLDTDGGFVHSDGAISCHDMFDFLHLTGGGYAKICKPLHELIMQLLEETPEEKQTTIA
A number is an active result; i = inactive; nt = no result shown.

SMILES	PAFAH2 FP inh	EBNA-1 inh	PAFAH1B3 inh	ZTA counter	rCAG RNA binder	PAFAH1B2 FP inh
O=C(CCCn1c(SCC(=O)NC2CCCCC2)nc2ccccc2c1=O)NCC1CCCO1 (stereo unspecified)	i	i	i	i	i	i
COC(=O)c1cc(-c2ccc(OC)c(OC)c2)c(=O)n2c1CCC2	nt	nt	nt	nt	i	nt
CCOC(=O)C1CCCN(C(=O)C2c3ccccc3Oc3ccccc32)C1 (stereo unspecified)	54	i	43	i	i	24
COc1ccc(C(=O)O)cc1S(=O)(=O)N1CCCc2ccccc21	i	i	i	i	i	26
CC(NCc1ccco1)C(=O)N1CCN(c2cccc(C(F)(F)F)c2)CC1 (stereo unspecified)	nt	nt	nt	nt	i	nt
O=c1c(CO)cc(CO)cc(CO)c1O	i	i	i	i	i	i
C#CCNC(=O)C[C@H]1C[C@@]2(C(=O)OC)C(=C[C@H](C(C)C)O[C@@H]2C2CC2)N(Cc2ccc3c(c2)OCO3)C1=O	nt	nt	nt	nt	i	nt
Cc1cccc[n+]1C1C(c2ccccc2)C(C#N)=C(C(=C=[N-])C#N)NC1(O)C1CC1 (stereo unspecified)	30.5	i	i	i	nt	i
CCc1c(-c2ccc(OC)cc2)ncn1Cc1cccc(-c2ccccc2)c1	nt	nt	nt	nt	i	nt
CCc1cc(C(=O)N(C)CC(=O)N(CC(C)C)c2c(N)n(CC(C)C)c(=O)[nH]c2=O)sc1C	i	i	i	i	nt	i
O=C(C[C@H]1C/C=C/CC[C@H](Cc2ccc(F)cc2)C(=O)O[C@H](c2ccccc2)CNC1=O)NCCO	i	nt	i	nt	i	30.2
COc1ccc(S(=O)(=O)N2CCN(C(=S)NCCc3ccccc3)CC2)cc1	i	i	i	i	i	27.1
CCC(C)(C)C(=O)N1CCc2cc(S(=O)(=O)N(C)Cc3ccco3)ccc21	nt	nt	nt	nt	i	nt
CCc1cc2c(=O)n(CCCOC)c(SCC(=O)Nc3oc(C)c4c(C)n[nH]c(=O)c34)nc2s1	i	i	i	i	i	i
O=C(CSc1nnc(-c2ccc(OC(F)F)cc2)o1)NCc1cccs1	i	147	i	78	i	i
Cc1ncc(CSc2ccc(Cl)cc2)c(CO)c1O	i	i	i	i	i	26.9
COc1ccc(-c2ccc(/C=N/NC(=O)Cc3nnc(N)s3)o2)cc1Cl	nt	i	nt	i	i	nt
COc1cccc(NC(=O)CSc2nnc(-c3ccco3)c(-c3ccco3)n2)c1	i	i	i	i	61.0	i
COc1ccccc1NCCC(=O)O	i	i	i	i	i	i
Cc1cc(C)n2c(Nc3ccc4c(c3)OCCO4)c(CCc3ccccc3)nc2n1	nt	nt	nt	nt	i	nt
Cc1ccc(NC(=O)CSc2nnc(-c3ccco3)c(-c3ccco3)n2)cc1	i	i	i	i	41.5	i
NC(=O)c1ccc(NC(=O)COC(=O)CCCN2C(=O)c3cccc4cccc(c34)C2=O)cc1	i	i	i	i	i	i
O=C(CSCc1ccc(Cl)cc1)Nc1cc([N+](=O)[O-])ccc1O	57.4	i	i	i	i	57.6
CS(=O)(=O)c1ccc(Cl)c(NC(=O)COC(=O)c2ccc(-n3cnnn3)cc2)c1	i	i	i	i	i	i
O=C(C[C@@H]1C/C=C/CC[C@@H](Cc2ccc(F)cc2)C(=O)O[C@H](c2ccccc2)CNC1=O)NCCO	i	nt	i	nt	i	24.2
SMILES	PAFAH2 FP inh	EBNA-1 inh	PAFAH1B3 inh	ZTA counter	rCAG RNA binder	PAFAH1B2 FP inh
O=C(CCl)N(c1ccccc1)C1CCCCC1	i	i	i	i	i	33
COc1cc(C(=O)Nc2cccc(-c3nc4ncccc4o3)c2C)cc(OC)c1OC	i	i	i	i	i	i
CCOc1cc(/C=C2/C(=O)ON=C2C)ccc1OCc1ccccc1	nt	i	nt	i	i	nt
c1ccc(Nc2ccc(NCCc3c[nH]c4ccccc34)cc2)cc1	nt	nt	nt	nt	i	nt
Cc1ccc(S(=O)(=O)N2CCC(=O)N(C(COC(=O)Nc3ccccc3)Cc3ccccc3)CC2)cc1 (stereo unspecified)	i	i	i	i	i	35
CC(C)c1ccc(OCC(=O)NC(C)c2ccccc2)cc1 (stereo unspecified)	i	i	i	i	i	29.2
O=C(CCn1c(=O)[nH]c2ccccc2c1=O)N1CCN(c2cccc(C(F)(F)F)c2)CC1	i	i	i	i	i	30.8
Cn1c(SCC(=O)c2ccc3c(c2)Cc2ccccc2-3)nnc1-c1ccccc1	i	i	i	i	i	i
C=CCn1c(SCC(=O)NC23CC4CC(CC(C4)C2)C3)nc2cc(C(=O)O)ccc2c1=O	i	i	i	i	34.5	i
COc1ccccc1/C=C(/CC(=O)NCc1ccc2c(c1)OCO2)c1nc2ccccc2s1	i	36	i	i	i	i
O=C(COC(=O)c1ccc(O)cc1)NC1CCCCCC1	83	nt	i	i	i	i
CCOc1ccc(C2CC=C(C(=O)O)CN2S(=O)(=O)c2ccc(C)cc2)cc1 (stereo unspecified)	nt	nt	nt	nt	i	nt
COc1ccc(N(C)S(=O)(=O)c2cccc(C(=O)N3CCN(S(=O)(=O)c4ccc(C)cc4)CC3)c2)cc1	i	i	i	i	i	55.4
COc1ccc(-n2nc(C)cc2Nc2ccccc2C(=O)O)cc1	i	i	i	i	i	i
Cc1ccc(OCCNC(=O)CCc2nc3sc4c(c3c(=O)[nH]2)CCCC4)cc1	i	i	i	i	i	27.4
Cc1cccc(C)c1NC(=O)CN(Cc1ccccc1)Cc1ccccc1	nt	nt	nt	nt	i	nt
CC(C)(C)C1CCC(=O)C(C2(O)C(=O)Nc3ccccc32)C1 (stereo unspecified)	i	i	i	i	i	27.1
CCc1nnc(NS(=O)(=O)c2ccc(NC(=O)/C=C/c3ccc(OC)cc3OC)cc2)s1	i	i	i	i	82.3	i
COc1ccccc1-c1ncn(Cc2cccc(-c3ccccc3)c2)c1-c1ccco1	nt	nt	nt	nt	i	nt
O=C(CSc1nc2ccccc2c(=O)n1-c1ccc(F)cc1)Nc1ccc(C(=O)O)cc1	i	i	i	i	i	i
c1csc(C2Nc3cccc4cccc(c34)N2)c1	i	i	30.2	i	i	i
O=S(=O)(NC1CCCC1)c1ccc(S(=O)(=O)N2CCc3ccccc32)cc1	i	i	i	i	i	27.0
O=C(N1CCOCC1)C1(c2ccccc2)CCCCC1	i	i	i	i	i	28
CCOc1cc(/C=C(\C(=O)O)c2ccc(S(=O)(=O)N3CCCC3)s2)ccc1OC	i	nt	i	i	i	i
CNC(=O)CSc1cn(CC(=O)N(C(C)C)C(C)C)c2ccccc12	i	i	i	i	i	i
SMILES	PAFAH2 FP inh	EBNA-1 inh	PAFAH1B3 inh	ZTA counter	rCAG RNA binder	PAFAH1B2 FP inh
CN(c1ccc(OCC(=O)Nc2ccccc2C(=O)O)cc1)S(=O)(=O)c1ccc(Cl)cc1	i	nt	i	nt	55	i
O=S(=O)(O)c1ccc(O)c2cc(Nc3ccccc3)ccc12	89.2	nt	76.2	nt	97.4	57.6
O=C(NCCc1ccccc1)C(c1ccncc1)N(C(=O)c1csnn1)C1CC1 (stereo unspecified)	71.3	i	i	i	i	i
COC(=O)C1CN(Cc2ccc(OC)cc2)CCS(=O)(=O)N1Cc1ccc(F)cc1 (stereo unspecified)	nt	nt	nt	nt	i	nt
Cc1ccc(NC(=O)OCCN2CCN(S(=O)(=O)c3ccc(C)cc3)CCC2=O)cc1	i	i	i	i	i	29
Cc1ccc(Cn2c(=O)n(Cc3ccc(C(=O)NCC4COC4)cc3)c(=O)c3ccccc32)cc1	nt	nt	nt	nt	i	nt
